PAFAH2 FP inh – inhibitors of human PAFAH2; recombinant PAFAH2, FP-rhodamine activity probe, fluorescence polarization; inhibition, % at 3.39 µM; actives 0.99% (n = 340,000);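 active = inhibition above the mean over all tested compounds plus 3 SD, cut at about 30% in these data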;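 note: inhibitors block probe labeling of enzyme so polarization drops; 0% = enzyme with DMSO and 100% = wells lacking PAFAH2 protein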
PAFAH1B3 FP inh – inhibitors of human PAFAH1B3; inhibition, % at 3.39 µM; recombinant PAFAH1B3, FP-rhodamine probe, fluorescence polarization; AID 492972; Q15102; actives 0.28% (n = 340,000);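 active = inhibition above the screen-wide average of all tested compounds plus 3 SD, cut at about 25% in these data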;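 note: 0% = enzyme with DMSO only and 100% = wells lacking PAFAH1B3 protein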
pPAFAH inh – inhibitors of human plasma PAF acetylhydrolase (pPAFAH). actives 1.5% (n = 330,000). Q13093. AID 463082. inhibition, % at 3.39 µM. recombinant pPAFAH, FP-rhodamine probe fluorescence polarization;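 active = inhibition above the mean inhibition across the screen plus 3 SD, cut at about 25% in these data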;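 note: inhibitors block binding of the rhodamine activity-based probe so polarization drops; 0% = enzyme with DMSO and 100% = wells lacking pPAFAH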
eLon inh – inhibitors of E. coli Lon protease; inhibition, % at 7.94 µM; purified E. coli Lon protease, fluorescence polarization; AID 602123; actives 0.42% (n = 360,000); in the data active = inhibition above about 13%, passing the limit was not always enough;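 note: 0% = enzyme with probe and DMSO and 100% = no enzyme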
PAFAH1B2 FP inh – blocks human PAF acetylhydrolase 1b catalytic subunit 2; P68402; recombinant PAFAH1B2, FP-rhodamine activity probe, fluorescence polarization; inhibition, % at 3.39 µM; actives 1.2% (n = 340,000); AID 492953;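 active = inhibition above the mean of all tested compounds plus 3 SD, cut at about 24% in these data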;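 note: 0% = enzyme with DMSO and 100% = wells lacking PAFAH1B2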
Rin1-Abl PPI inh – blocks binding of human Rin1 to Abl; P00519+Q13671; TR-FRET Rin1/Abl binding, biochemical; inhibition, % at 7.35 µM; actives 0.4% (n = 360,000); AID 588664; in the data active = inhibition above about 5%, passing the limit was not always enough
Rin1 Abl conf – confirmation of inhibitors of human Rin1-Abl interaction; shares compounds with Rin1-Abl PPI inh; TR-FRET Rin1-Abl binding, purified proteins; inhibition, % at 7.35 µM; actives 49% (n = 1,300); AID 602124
GFP quencher – counter-screen for Rin1-Abl inhibitors: GFP fluorescence quenchers. shares compounds with Rin1-Abl PPI inh. inhibitors/quenchers counterscreen. inhibition, % at 6.75 µM. actives 8.5% (n = 1,300);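 note: ABL1-eGFP fusion protein alone without its partner RIN1-SBP; 0% = protein with vehicle and 100% = wells lacking protein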
GFP quench DR – counter-screen for Rin1-Abl inhibitors: GFP quenchers, dose response | IC50, µM | 230 tested, under 10 active | GFP fluorescence interference/quenching counterscreen | AID 602182 | shares compounds with Rin1-Abl PPI inh; call rule not given here;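 note: ABL1-eGFP fusion protein alone without its RIN1 binding partner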
Active calls of the source: *; · = not tested or not shown. In the library only some 3.1% were active in any assay of this set; here they are far more common. Cut-off read from the data, not from the text of the source, unless noted: active = inhibition above about 6.5%; inactive = the rest.

SMILES	PAFAH2 FP inh	PAFAH1B3 FP inh	pPAFAH inh	eLon inh	PAFAH1B2 FP inh	Rin1-Abl PPI inh	Rin1 Abl conf	GFP quencher	others
CN(C)Cc1cc(C(F)(F)F)ccc1C(O)(c1ccccc1)c1ccccc1	-3.3	-0.7	·	-14.1	3.5	0.8	·	·
C[C@H]1COc2cccc(N(C)CCO)c2S(=O)(=O)N1	·	·	·	-9.7	·	·	·	·
CCOc1ccc(NC(=O)Nc2ccc3c(c2)nc(C)n3C)cc1	3.7	7.8	-3.0	-5.7	2.7	5.7*	11.1*	1.9
CCCCCCSc1ccc([C@@H]2[C@H]3C(=O)N(C)C(=O)[C@H]3[C@]3(C(=O)OC)CCCCN23)cc1	-1.9	-5.0	8.3	-0.1	2.5	10.3*	-1.6	-0.8
CN(C)C(CNC(=O)c1ccc(NC(=O)CC#N)cc1)c1ccccc1 (configuration not stated)	-10.7	1.9	2.5	2.8	1.1	10.1*	6.7*	-0.2
O=C(COC(=O)CCOc1ccccc1)Nc1ccc(Cl)cn1	10.7	2.5	22.1	-3.3	5.2	1.8	·	·
O=C(NC1CCCc2ccccc21)C1CCCN(S(=O)(=O)c2cnc[nH]2)C1 (configuration not stated)	-4.1	1.5	-1.3	1.5	3.6	7.3*	-0.2	-2.4
CC(=O)NCC1(c2ccccc2)CCN(CCCC(=O)c2ccc(F)cc2)CC1	·	·	·	-17.8	·	14.3*	14.8*	-1.1
Cc1c(NC(=O)c2ccc(N(C)S(=O)(=O)c3ccccc3)cc2)c(=O)n(-c2ccccc2)n1C	7.0	9.5	3.8	-10.2	2.8	9.8*	0.8	-1.9
Cc1c(Cl)cccc1N=C(N)N=C(N)N	-1.1	-4.0	-4.0	-3.0	4.0	9.1*	-2.8	0.0
C/C(=N\OC(=O)Nc1ccccc1)c1ccc(C)cc1	4.6	-4.7	-1.1	-1.1	2.7	6.4*	-0.9	-0.1
Cc1c(NC(=O)c2ccc(Cl)s2)c(=O)n(-c2ccccc2)n1C	1.0	7.5	-0.6	11.3	8.5	6.2*	-1.7	0.8
O=C(NCCO)OC1CC2CC1[C@H]1CCCCN1C2=O (some centres not stated)	·	·	·	-2.2	·	·	·	·
Cc1ccc(/C=C2/SC(=S)N(CCC(=O)N3CCOCC3)C2=O)cc1	-0.1	0.9	1.1	-0.9	0.9	1.8	·	·
CC(=O)Oc1ccc(/C=C2/C(=O)N(c3ccccc3)N=C2C)cc1	-0.8	4.6	1.3	-3.6	1.9	10.8*	-1.6	0.2
CCOC(=O)c1ccc(NC(=O)N2CCN(c3ccccc3OC)CC2)cc1	-0.1	6.2	3.9	-0.5	-0.7	9.4*	16.0*	0.0
O=C(C[C@H]1C/C=C\CCCC(=O)OC[C@H]2CCCN2C1=O)NCCO	-0.3	-6.1	2.4	-7.2	9.1	0.2	·	·
Cc1c(NC(=O)CSc2ncccn2)c(=O)n(-c2ccccc2)n1C	0.6	6.8	-15.4	2.8	-0.6	5.4*	2.1	-1.1
O=C(Nc1cccc2c1CCCC2)c1cc(C2CCCCN2C(=O)c2cccs2)on1 (configuration not stated)	·	·	·	-1.9	·	-2.6	·	·
O=C1N(c2ccccc2)C(c2ccccc2)N2CCCN12 (configuration not stated)	-1.6	4.0	2.2	0.6	2.5	-0.1	·	·
CCCCCCSc1ccc([C@@H]2[C@@H]3C(=O)N(CC)C(=O)[C@@H]3[C@]3(C(=O)OC)CCCCN23)cc1	-1.2	15.1	6.0	13.0	5.1	2.7	·	·
CNc1nc(OC)nc(N(C#N)CN2C(=O)c3ccccc3S2(=O)=O)n1	4.1	-3.4	0.8	2.2	6.9	18.8*	1.5	0.1
CC1(C)CCN2CCC(C)(C)c3c(O)ccc1c32	-7.0	11.2	17.5	-145.3	8.3	7.6*	1.6	1.0

Screens (PubChem)
